Test results reported in the antibiotic and cytotoxicity screens of Wong et al. (2023).
Hit rate of the full screen: of about 39,000 compounds, about 1,500 (3.8%) were called active. Only a selection was taken, and actives are over-represented in it overall.

Each compound was assayed on HSkMC (human skeletal muscle cells) (assay: cytotoxicity call (relative viability < 0.9)). Settings: 10 µM.
In the case of `O=C(C[C@H]1CC[C@@H]2[C@H](COC[C@H](O)CN2S(=O)(=O)c2ccc(Cl)cc2)O1)NCC1CCCCC1`, the cytotoxicity call is reported as “inactive”.
With `C[C@H](CO)N1C[C@H](C)[C@H](CN(C)Cc2ccccc2)Oc2ccc(NC(=O)Nc3ccc(C(F)(F)F)cc3)cc2CC1=O` the cytotoxicity call was “active”.
`C=CC[C@@H](CC(=O)N[C@H](CO)Cc1ccccc1)C(=O)NCCOC(=O)[C@H](CC=C)CC(=O)OC(C)(C)C` was tested, and the cytotoxicity call was “inactive”.
In the case of `COCC#Cc1cnc2c(c1)C(=O)N([C@@H](C)CO)C[C@H](C)[C@@H](CN(C)C(=O)CN1CCOCC1)O2`, the cytotoxicity call is reported as “inactive”.
For `C[C@@H]1CN([C@@H](C)CO)C(=O)c2cc(NS(=O)(=O)c3cccs3)ccc2O[C@@H]1CN(C)Cc1ccncc1`, the cytotoxicity call was “inactive”.
For `C=CC[C@@H](CC(=O)N(CCO)Cc1ccccc1)C(=O)N[C@@H](COC(=O)[C@@H](CC=C)Cc1ccc(F)cc1)Cc1c[nH]c2ccccc12`, the cytotoxicity call was “active”.
In the case of `CC(C)[Si](C#CCCCC#N)(O[C@H](c1ccccc1)c1cn(Cc2cccc(Cl)c2)nn1)C(C)C`, the cytotoxicity call is reported as “inactive”.
For `C[C@H](CO)N1C[C@H](C)[C@@H](CN(C)C(=O)c2ccncc2)Oc2cc(-c3cccc(C#N)c3)ccc2S1(=O)=O`, the cytotoxicity call was “inactive”.
With `Cc1ccc(-c2ccc3c(c2)O[C@H](CN(C)C(=O)Nc2ccc(C(F)(F)F)cc2)[C@H](C)CN([C@@H](C)CO)S3(=O)=O)cc1` the cytotoxicity call was “inactive”.
In the case of `Cc1ccc(S(=O)(=O)Nc2ccc3c(c2)C(=O)N([C@H](C)CO)C[C@@H](C)[C@H](CN(C)Cc2ccc(Cl)c(Cl)c2)OCCCC[C@H](C)O3)cc1`, the cytotoxicity call is reported as “inactive”.
`C[C@@H]1CCCCO[C@H](CN(C)S(=O)(=O)c2ccc(F)cc2)[C@H](C)CN([C@@H](C)CO)C(=O)c2cc(NS(=O)(=O)c3ccc(Cl)cc3)ccc2O1` was tested, and the cytotoxicity call was “inactive”.
For `Cc1ccc(S(=O)(=O)N(C)C[C@H]2Oc3ccc(NC(=O)Nc4ccc(C(F)(F)F)cc4)cc3CC(=O)N([C@H](C)CO)C[C@H]2C)cc1`, the cytotoxicity call was “active”.
`O=C(C[C@@H]1CC[C@H]2[C@@H](COC[C@H](O)CN2Cc2ccccc2F)O1)N[C@H]1CCN(Cc2ccccc2)C1` was tested, and the cytotoxicity call was “inactive”.
`CN(C)CCc1cc(Br)c(OCCCNC(=O)/C=C/c2cc(Br)c(OCCN3CCCCC3)c(Br)c2)c(Br)c1` was tested, and the cytotoxicity call was “inactive”.
`COc1ccc([Si](C)(C)[C@@H]2[C@@H](CCn3cc([C@H](O)c4ccccc4)nn3)O[C@]3(C(=O)N(c4ccccc4)c4ccccc43)[C@H]2C)cc1` was tested, and the cytotoxicity call was “inactive”.
